# Results as given in PubChem BioAssay (NCATS).
# Results filed as inconclusive are left out. Calls of active or inactive are those of the source. The call rests on the fitted dose curve.
# Test: qHTS Assay for Lipid Storage Modulators (AID 1519); on activity change, negative = inhibition: on the % scale 0 is the no-effect control and ±100 the full control effect
# Details: Drosophila S3 cells, BODIPY lipid droplet/cell ratio, laser cytometry; at 57.5 µM (top of the series); cells loaded with oleic acid
# Method in brief: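 Cells seeded at 5,000 per well were treated with compounds over a concentration series and loaded with oleic acid (400 uM, as added). Lipid droplet fluorescence (488 nm excitation, 500-530 nm channel) was read by laser-scanning cytometry and normalized to 20 uM Triacsin C.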
row,SMILES,"activity change, negative = inhibition"
1,Cc1coc2c1C(=O)C(=O)c1c-2ccc2c1CCCC2(C)C,6.48% (inactive)
2,CC[C@@]1(O)C(=O)OCc2c1cc1n(c2=O)Cc2cc3cc(O)ccc3nc2-1,-14.2% (inactive)
3,CC[C@H](CO)Nc1nc(NCc2ccccc2)c2ncn(C(C)C)c2n1,2.75% (inactive)
4,O=c1c2ccccc2nc2n1CCc1c-2[nH]c2ccccc12,1.95% (inactive)

# Same assay, conditions: Drosophila S3 cells, BODIPY lipid droplet/cell ratio, laser cytometry; measured here: cell count channel max response; cells loaded with oleic acid
row,SMILES,max response
1,Cc1coc2c1C(=O)C(=O)c1c-2ccc2c1CCCC2(C)C,16.1%
2,C[C@H]1C[C@@H]2[C@@H]([C@@H](O)C[C@@]3(C)[C@H]2CC[C@]3(O)C(=O)CO)[C@@]2(C)C=CC(=O)C=C12,-15.5%
3,Nc1ccc(S(=O)(=O)Nc2ncccn2)cc1,-6.66%
4,CC[C@@]1(O)C(=O)OCc2c1cc1n(c2=O)Cc2cc3cc(O)ccc3nc2-1,-6.87%
5,CC[C@H](CO)Nc1nc(NCc2ccccc2)c2ncn(C(C)C)c2n1,73%
6,O=c1c2ccccc2nc2n1CCc1c-2[nH]c2ccccc12,45%

# Same assay, conditions: Drosophila S3 cells, BODIPY lipid droplet/cell ratio, laser cytometry; measured here: lipid channel max response; cells loaded with oleic acid
row,SMILES,max response
1,Cc1coc2c1C(=O)C(=O)c1c-2ccc2c1CCCC2(C)C,23.2%
2,C[C@H]1C[C@@H]2[C@@H]([C@@H](O)C[C@@]3(C)[C@H]2CC[C@]3(O)C(=O)CO)[C@@]2(C)C=CC(=O)C=C12,-14.8%
3,Nc1ccc(S(=O)(=O)Nc2ncccn2)cc1,-7.25%
4,CC[C@@]1(O)C(=O)OCc2c1cc1n(c2=O)Cc2cc3cc(O)ccc3nc2-1,-17.5%
5,CC[C@H](CO)Nc1nc(NCc2ccccc2)c2ncn(C(C)C)c2n1,78.1%
6,O=c1c2ccccc2nc2n1CCc1c-2[nH]c2ccccc12,50%
